# High-throughput results deposited in PubChem by several laboratories.
# Shown are actives, neighbours in structure and some others; about 27% of the full set was active somewhere.
# CYP2C9 act = human CYP2C9 activators, primary screen, biochemical, luminescence. Cytochrome P450 2C9 (Homo sapiens), P11712. recombinant CYP2C9, luciferin-H conversion; active compounds read high; factor 1 = untreated enzyme, 0 = blocked. activation factor at 5 µM. 1.4% of 96,000 active;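 active means activation factor of 2 or more for CYP2C9 at a 5 µM dose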;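 further: 0 = sulfaphenazole-blocked wells and 1 = vehicle-only wells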
# CYP2C19 inh = blockers of cytochrome P450 2C19 activity – biochemical, luminescence, ADME assay, primary screen; inhibition, % at 5 µM; P33261; 21% of 96,000 active; AID 778, 2007; CYP2C19 Supersomes, luciferin-H EGE luminescence, 30 min;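 active means CYP2C19 inhibition above a set limit at 5 µM in the primary screen, cut at about 50% in these data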;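 further: plate controls were negative control wells for no effect and 2.5 mM tranylcypromine positive control for full effect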
# Cav3 T inh = Cav3.2 calcium influx blockers – cell-based, Fluo-4 calcium fluorescence, FDSS, MLSMR library, primary screen | Voltage-dependent T-type calcium channel subunit alpha-1H (Homo sapiens), O95180 | Cav3.2-expressing cells; active compounds read low | B-score at 10 µM | 4% of 100,000 active;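 active means single-dose well whose peak fluorescence ratio is a statistical outlier from its plate by either plate-standardised score or position-corrected B-score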
# Pyk2 oligo antag = antagonists of Pyk2 self-association, primary screen, Q293 cells, FERM NanoBiT luminescence, HTS | 0.83% of 99,000 active | z-score (the deposit names both 25 µM and 10 µM) | active compounds read low | Protein-tyrosine kinase 2-beta (Homo sapiens), Q14289;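 active means Z-score of -3 or lower, scaled per plate to the spread of control and sample wells; inactive means z-score above -3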;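 further: negative z-score means lost luminescence so less FERM oligomerization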
# CYP2C19 act = human CYP2C19 activators, primary screen, biochemical, luminescence; Cytochrome P450 2C19 (Homo sapiens), P33261; recombinant CYP2C19, luciferin-H EGE luminescence; active compounds read high; 0 = fully inhibited enzyme, 1 = untreated enzyme; activation factor at 5 µM; 96,000 tested, under 10 active; AID 1025, 2008;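 active means activation factor of at least 2 at 5 µM in the primary screen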;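 further: 0 = wells with 2.5 mM tranylcypromine and 1 = vehicle-only wells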
# CYP2C9 inhib = blockers of cytochrome P450 2C9 activity – biochemical, luminescence, ADME assay, primary screen; 20% of 96,000 active; AID 777, 2007; P11712; CYP2C9 Supersomes, luciferin-H conversion; inhibition, % at 5 µM;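 active means blocking of liver enzyme CYP2C9 beyond about 50% at 5 µM, limit read from the data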
# * marks the source's active call; other numbers are inactive results; . = not tested or not shown.
SMILES,CYP2C9 act,CYP2C19 inh,Cav3 T inh,Pyk2 oligo antag,CYP2C19 act,CYP2C9 inhib
Clc1ccc(OCCSCc2nc3ccccc3[nH]2)cc1,0.4,64*,-8.3*,2.1,0.4,57*
Cc1nn(C(CC(=O)O)C(=O)O)c(C)c1Br (centres undefined),.,.,1.3,-0.21,.,.
O=C(CN(C(=O)c1ccccc1Cl)C1CCCCC1)Nc1ccc(Cl)c([N+](=O)[O-])c1,0.2,25,-9.9*,-1,0.7,75*
COc1cc(SC)ccc1C(=O)NCc1ccc(C)cc1,1.2,91*,-1.8,-1.6,0.1,-17
O=C(O)CCC1COc2ccccc2O1 (centres undefined),1,-2,-0.25,1.1,1,3
CS(=O)(=O)c1sc2nc(-c3cccs3)cc(-c3ccccc3)c2c1N,0.6,11,-1.5,-0.31,0.9,38
OC(COc1ccc(Cl)c2ccccc12)CN1CCN(c2ccccn2)CC1 (centres undefined),0.4,92*,-0.022,-0.64,0.1,59*
CCOC(=O)C(C)Oc1ccc(C2NC(=O)NC(C)=C2C(C)=O)cc1Br (centres undefined),0.3,31,-0.37,0.08,0.7,72*
CCOc1cc(/C=C\[N+](=O)[O-])ccc1OCC(=O)Nc1ccccc1C,0.9,11,1.2,0.27,0.9,14
COC(=O)c1cnn(-c2cc(Oc3cccc(C)c3)ncn2)c1N,0.3,35,0.089,0.32,0.7,70*
O=C1Oc2ccccc2C2(O)C3CCCCCC3C12 (centres undefined),0.8,95*,0.55,-0.36,0.1,20
O=C(CCSc1nnc2scc(-c3ccccc3)n12)Nc1nc(-c2ccccc2)ns1,0.7,13,-4.6*,-0.08,0.9,32
S=C1N(c2ccccc2)C(c2cccc3ccccc23)N2CCCN12 (centres undefined),0.7,18,0.19,-0.69,0.8,34
COc1cnn(-c2ccccc2)c(=O)c1SCc1ccc(Cl)cc1Cl,0.5,67*,-4*,-1.1,0.3,47
COCC(C)n1c(C)cc(C(=O)CSc2nnc(Nc3ccccc3F)s2)c1C (centres undefined),0.6,70*,-5.5,0.31,0.3,44
COC(=O)c1c(-c2ccccc2)csc1NC(=O)CSc1ncnc2sc(C)c(C)c12,0.3,16,-2.6,-0.32,0.8,71*
CC(C)N(Cc1nc(-c2ccccc2)no1)C(=O)c1ccc2c(c1)OCO2,0.6,69*,-1.6,-1.3,0.3,43
COc1cccc(NC(=O)N2CCN(c3cccc(C)c3C)CC2)c1,2*,18,-7*,-0.62,0.8,-102
COc1ccc(C(=O)OCC(=O)Nc2ccc(F)cc2F)cc1OC,0.9,28,-1.9,0.92,0.7,9
CCOC(=O)CSc1[nH]c(=O)cc(C)c1C#N,0.7,6,-0.038,-0.08,0.9,33
COc1cccc(C(c2sc3ncnn3c2O)N2CCN(C(=O)c3ccco3)CC2)c1 (centres undefined),.,.,0.86,.,.,.
CCn1c(C)nc2cc(C(=O)n3cc(C(=O)c4cc(F)ccc4O)cn3)ccc21,1.4,15,.,.,0.9,-40
COCCCn1c(SCC(=O)N2CC(=O)Nc3ccccc32)nnc1-c1ccoc1C,0.9,5,-0.22,-0.25,1,14
CC1(C)N=C(/C=N/O)CN1O,1.1,-14,0.8,0.35,1.1,-14
Cc1cccc(-n2ncc3c(NCCCn4ccnc4)ncnc32)c1,0.1,90*,0.66,.,0.1,91*
CC(O)[C@H]1CNC(=O)C(=O)N1CCC12CC3CC(CC(C3)C1)C2 (some centres undefined),.,.,0.94,.,.,.
CC1(C)NC(=O)N(CCCCOc2ccc(Br)cc2Cl)C1=O,0.3,99*,-0.12,-0.13,0,66*
CCOc1cccc(CNn2cnnc2)c1OCc1ccccc1Cl,0.8,76*,-0.81,-0.61,0.2,20
O=C(CSc1nnc(CNc2cccc(Cl)c2)o1)OC1CCCCC1,0.6,29,-3.3,0.09,0.7,39
